Bioassay records deposited in PubChem by National Center for Advancing Translational Sciences (NCATS).
Compounds with a hit are over-represented: about 9.3% of the library has one in this group of screens.
NPC1 promoter act – qHTS Assay for NPC1 Promoter Activators; AID 485313, 2010; Potency, µM (titrated, usually from 9.22 µM), actives largely listed as activators; 320,000 tested, 2.4% active; Huh7 NPC1 promoter luciferase reporter, 24 h; further: nearly all actives have a fitted effect of over 60% in size
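Readout is luciferase luminescence, reflecting NPC1 promoter activation in stably transfected Huh7 cells after 24 h compound exposure at 37 °C in reduced-serum medium with 10% FBS.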
ELG1 DNA repair – qHTS screen for small molecules that inhibit ELG1-dependent DNA repair in human embryonic kidney (HEK293T) cells expressing luciferase-tagged ELG1; HEK293T ELG1-luciferase reporter, luminescence, 16 h; DNA damage induced by 5-fluorouridine; Potency, µM (titrated, usually from 46.1 µM), actives largely listed as inhibitors; 330,000 tested, 2.3% active; further: nearly all actives have a fitted effect of over 55% in size
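In this reporter screen, reduction of luminescence relative to DMSO vehicle indicated activity. Compounds and 5-fluorouridine were added together to 2,000 cells per well, incubated for 16 hr at 37 °C, then developed with ONE-Glo.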
ELG1 genotox – qHTS screen for small molecules that induce genotoxicity in human embryonic kidney (HEK293T) cells expressing luciferase-tagged ELG1; HEK293T ELG1-luciferase reporter, luminescence, 16 h; Potency, µM (titrated, usually from 46 µM), actives largely listed as activators; 330,000 tested, 1.3% active; AID 504466, 2011; further: nearly all actives have a fitted effect of over 60% in size
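After overnight (16 hr) compound treatment at 37 °C, ELG1-luciferase HEK293T cells were lysed with ONE-Glo; luminescence quantified 30 min later at room temperature.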
Rab9 prom act – qHTS Assay for Rab9 Promoter Activators | Huh7 Rab9 promoter-luciferase reporter, luminescence, 24 h | Potency, µM (doses to about 9.22 µM), hits mostly activators | 320,000 tested, 2.8% active; further: nearly all actives have a fitted effect of over 60% in size
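Stable Rab9-luc Huh7, 1500 cells/well, 2 h settle; cmpd in DMSO, 24 h, 37 °C/5% CO2; luciferase reagent 10 min RT; luminescence.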
FLuc counter – qHTS profiling assay for firefly luciferase inhibitor/activator using purifed enzyme and Km concentrations of substrates (counterscreen for miR-21 project) | purified FLuc, Km substrates, luminescence inhibition | 360,000 tested, 6.9% active | Potency, µM (doses to about 57.5 µM), hits mostly inhibitors | Luciferin 4-monooxygenase (Photinus pyralis), P08659; further: nearly all actives have a fitted effect of over 55% in size
Target sequence (P08659 whole entry, looked up): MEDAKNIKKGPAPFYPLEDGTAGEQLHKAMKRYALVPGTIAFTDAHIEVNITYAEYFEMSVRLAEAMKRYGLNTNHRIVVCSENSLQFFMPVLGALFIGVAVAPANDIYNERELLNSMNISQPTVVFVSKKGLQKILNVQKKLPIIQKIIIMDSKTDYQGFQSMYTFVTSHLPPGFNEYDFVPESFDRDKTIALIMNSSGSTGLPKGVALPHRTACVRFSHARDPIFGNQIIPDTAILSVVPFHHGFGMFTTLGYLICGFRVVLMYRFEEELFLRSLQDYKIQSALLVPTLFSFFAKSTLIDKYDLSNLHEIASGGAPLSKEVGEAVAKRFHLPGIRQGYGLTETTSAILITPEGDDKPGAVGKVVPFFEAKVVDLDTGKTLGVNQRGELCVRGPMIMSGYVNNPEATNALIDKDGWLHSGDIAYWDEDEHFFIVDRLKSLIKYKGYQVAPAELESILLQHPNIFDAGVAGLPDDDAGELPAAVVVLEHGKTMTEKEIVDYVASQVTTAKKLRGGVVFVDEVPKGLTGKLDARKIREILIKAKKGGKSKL
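Purified P. pyralis luciferase, 10 nM final, with Km-level 10 uM D-luciferin and 10 uM ATP in 50 mM Tris acetate pH 7.5, 10 mM Mg acetate, 0.01% Tween-20, 0.05% BSA; 6-point qHTS titration about 60 µM downward; luminescence read.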
SMN2 splice up – qHTS Assay for Enhancers of SMN2 Splice Variant Expression | HEK293 SMN2-luciferase splicing reporter, luminescence, 30-36 h | Potency, µM (doses to about 46.1 µM), actives largely listed as activators | 210,000 tested, 2.8% active; further: nearly all actives have a fitted effect of over 55% in size
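HEK293 cells carry an SMN2 minigene-luciferase reporter in which exon 7 inclusion puts luciferase in frame. Cells were seeded at 2000 cells/well, attached for 10-12 hours, then exposed to compounds for 30-36 hours at 37C before ONE-Glo luminescence.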
Large screens that a line does not name were inactive. The call rests on the fitted dose curve; in most records, active means well fitted curve in the direction sought with a large enough effect; inconclusive means small, poorly fitted or top-dose-only effect, or another doubt; inactive means no such curve, though single readings can be large; an effect the other way counts as inactive or inconclusive.

CC1=NN(c2ccc(Br)cc2)C(=O)/C1=C/c1ccc(-c2ccccc2C(=O)O)o1	FLuc counter 27µM (no result: SMN2 splice up)
CCOc1ccc2cc(C(=O)NCc3ccccc3)c(=N)oc2c1	ELG1 DNA repair inconclusive, ELG1 genotox inconclusive, FLuc counter 21.3µM (no result: SMN2 splice up)
Cc1cc(/C=N/NC(=O)c2ccc(O)cc2)c(C)n1C1CC1	FLuc counter inconclusive
CN(C)S(=O)(=O)c1cccc(COC(=O)CNC(=O)c2ccc(Br)o2)c1	none (no result: SMN2 splice up)
CCC(=O)Nc1cccc(NC(=O)c2ccc3c(c2)OCCO3)c1	NPC1 promoter act inconclusive, ELG1 DNA repair inconclusive, Rab9 prom act inconclusive, FLuc counter 16.9µM, SMN2 splice up 12.6µM
COc1cccc(Nc2nc(CC(C)=O)ns2)c1	NPC1 promoter act inconclusive, ELG1 DNA repair inconclusive, ELG1 genotox inconclusive, FLuc counter inconclusive
O=c1cnc2cnc(Oc3ccccc3)nc2n1Cc1cccs1	none (no result: NPC1 promoter act, ELG1 DNA repair, ELG1 genotox, Rab9 prom act, FLuc counter)
CN(C)c1ccc(N=Nc2ccccc2C(=O)OCC(=O)N2CCCC2)cc1	ELG1 DNA repair inconclusive, FLuc counter 2.1µM, SMN2 splice up inconclusive
O=C(COc1ccccc1)Nc1cccc(S(=O)(=O)N2CCCC2)c1	none (no result: SMN2 splice up)
COc1ccc(/C(N)=N/OC(=O)CSc2ccccc2)cc1OC	ELG1 DNA repair inconclusive, ELG1 genotox 18µM, FLuc counter 24µM
COc1ccc2c(Cl)c(C(=O)NN)sc2c1	FLuc counter inconclusive
COc1ccc(CN2CCN(C(=O)CC(C)C)CC2)cc1	none (no result: SMN2 splice up)
COC(=O)C1Cc2c([nH]c3ccccc23)C(C(C)C)N1 (configuration not stated)	ELG1 DNA repair inconclusive (no result: SMN2 splice up)
COc1ccc(NC(=O)N2CCCC2C(=O)NCCc2ccccc2)cc1 (configuration not stated)	none (no result: SMN2 splice up)
COc1ccc(CNC(=O)CN(Cc2ccc(F)cc2)C(=O)CCC(=O)Nc2nccs2)cc1	none (no result: SMN2 splice up)
Cc1ccccc1OCC(=O)Nc1nc2ccccc2[nH]1	NPC1 promoter act inconclusive, ELG1 DNA repair inconclusive, Rab9 prom act 2.2µM, FLuc counter 3.4µM, SMN2 splice up 18µM
O=C(CSc1ccccn1)Nc1ccc2ccccc2c1	NPC1 promoter act 3.5µM, ELG1 DNA repair inconclusive, ELG1 genotox inconclusive, Rab9 prom act 2.8µM, FLuc counter 4.8µM (no result: SMN2 splice up)
Cc1ccc(NC(=O)c2ccco2)c(NC(=O)c2ccccc2)c1	none (no result: SMN2 splice up)
C/C(=N\NC(=O)COc1ccccc1[N+](=O)[O-])c1cccs1	NPC1 promoter act inconclusive, ELG1 DNA repair inconclusive, ELG1 genotox inconclusive, Rab9 prom act 3.16µM, FLuc counter 23.9µM, SMN2 splice up 25.1µM
CCC(=O)NC(c1cc(Cl)c2cccnc2c1O)C(C)C (configuration not stated)	ELG1 DNA repair 8.2µM (no result: SMN2 splice up)
COc1ccc(NC(=O)c2oc3ccccc3c2C)cn1	none (no result: SMN2 splice up)
O=C(c1ccccc1)N1CCCCC1CCN1CCCCC1 (configuration not stated)	none (no result: NPC1 promoter act, ELG1 DNA repair, ELG1 genotox, Rab9 prom act)
Cc1ccccc1OCC(=O)N/N=C/c1cn(Cc2ccccc2)c2ccccc12	none
CCOc1ccc(Nc2ccc([N+](=O)[O-])c3nonc23)cc1	NPC1 promoter act inconclusive, ELG1 DNA repair inconclusive, Rab9 prom act 4.47µM, FLuc counter 12µM (no result: SMN2 splice up)
CC1CCCCN1c1nnc(NC(=O)c2cc(-c3ccc(Br)cc3)on2)s1 (configuration not stated)	none
CCc1nnc(NC(=O)C23CC4CC(CC(C4)C2)C3)s1	NPC1 promoter act inconclusive, ELG1 DNA repair inconclusive, ELG1 genotox inconclusive, Rab9 prom act inconclusive, FLuc counter 11µM (no result: SMN2 splice up)
Oc1ccc(-c2nnc(SCc3ccccc3)o2)cc1	NPC1 promoter act inconclusive, ELG1 DNA repair inconclusive, ELG1 genotox inconclusive, FLuc counter 27µM (no result: SMN2 splice up)
